Screening data as filed in PubChem BioAssay.
Only a selection was taken, and hits are over-represented in it overall.
GRP78 ERSR act: ER stress response induction in glioma; AID 602332; Potency, µM, usual class: activators; U87-MG GRP78 promoter luciferase reporter, 16 h; actives 0.02% (n = 420,000); note: series mostly up to about 76 µM; nearly all actives have a fitted effect of over 35% in size
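Stably transfected U87-MG human glioma cells carrying a GRP78-based luminescent sensor were seeded at 1000 cells/well, pin-dosed with compounds and incubated 16 h. Luciferase reagent was then added, and end-point luminescence was read after 10 min at room temperature.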
G9a block: G9a (human) methyltransferase inhibition. Q96KQ7. G9a H3K9 monomethylation, AlphaScreen, 2 h. Potency, µM (doses to about 102 µM), actives largely listed as inhibitors. actives 8.8% (n = 350,000); note: nearly all actives have a fitted effect of over 75% in size
Target sequence (Q96KQ7 913-1193 limits assumed): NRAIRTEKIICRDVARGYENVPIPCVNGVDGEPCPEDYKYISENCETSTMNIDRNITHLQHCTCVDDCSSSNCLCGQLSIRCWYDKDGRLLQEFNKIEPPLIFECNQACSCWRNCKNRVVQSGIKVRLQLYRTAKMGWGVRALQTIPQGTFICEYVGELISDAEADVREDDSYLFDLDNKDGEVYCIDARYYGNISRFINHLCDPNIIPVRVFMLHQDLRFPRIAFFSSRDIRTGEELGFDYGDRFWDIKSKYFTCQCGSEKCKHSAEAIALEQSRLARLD
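Readings reflect AlphaScreen signal from monomethyl-H3K9 antibody detection. HMT at 20 nM; substrate b-H3K9 500 nM; cofactor SAM 20 uM; 2 h RT reaction; compounds tested as titrations in qHTS with 15 min preincubation.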
ALOX12 inh: blocks human arachidonate 12S-lipoxygenase. Potency, µM (doses to about 108 µM), usual class: inhibitors. P18054. actives 1.1% (n = 580,000). purified 12hLO, xylenol orange hydroperoxide absorbance
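Hydroperoxide product was detected by ferrous iron/xylenol orange as the 573 to 405 nm absorbance ratio. Arachidonic acid at 40 uM (final) was turned over for 30 min at room temperature by 150 nM human 12hLO, pH 7.0 Hepes buffer, after 15 min compound preincubation.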
VDR inhibitor: vitamin D3 receptor (human) inhibition | P11473 | VDR-SRC2-3 peptide fluorescence polarization, 2 h | Potency, µM, hits mostly inhibitors | actives 0.93% (n = 400,000) | AID 504847
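Fluorescence polarization assay measuring small-molecule disruption of VDR binding to the coregulator peptide SRC2-3. Compounds were pin-transferred (23 nl) into the reagent mix and incubated 2 h at room temperature before reading.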
Sfp inh: Sfp phosphopantetheinyl transferase inhibition; Q9F4F7; Biochemical Sfp PPTase activity, qHTS; Potency, µM, usual class: inhibitors; actives 3.5% (n = 310,000);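 note: the enzyme is Sfp with the accession as filed and its product quenches rhodamine fluorescence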
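Fluorescence-quenching assay with 15 nM Sfp, 5 uM rhodamine-CoA and 12.5 uM BHQ-2-labelled ybbR peptide in pH 7.6 Hepes/MgCl2 buffer. Enzyme was pre-incubated with compound for 15 min at room temperature. Rate was taken from the 30-min fluorescence change (525/598 nm).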
Of the large screens only hits and unclear results are named; the others gave an inactive call; ! = not active in a repeat. Calls come from the whole dose curve; as a rule, active = well fitted curve in the direction sought with a large enough effect; inconclusive = small, poorly fitted or top-dose-only effect, or another doubt; inactive = no such curve, though single readings can be large; an effect the other way counts as inactive or inconclusive.

COc1ccc2c(c1)CCc1c(C(=O)NCc3cccnc3)noc1-2	G9a block 40µM
COC1C(=O)N(c2cccc(F)c2)C12CCN(Cc1ccc(F)cc1F)CC2 (stereo unspecified)	none (no result: GRP78 ERSR act, G9a block, VDR inhibitor, Sfp inh)
Cc1ccc(CNC(=O)c2ccc(CSCc3cccc(C)c3)o2)cc1	ALOX12 inh inconclusive (no result: Sfp inh)
O=C(NCc1cccnc1)c1cc2nc(-c3cccs3)cc(C(F)(F)Cl)n2n1	G9a block 50.1µM
O=C(CN1CCN(c2cccc(Cl)c2)CC1)NC1CCS(=O)(=O)C1 (stereo unspecified)	none (no result: GRP78 ERSR act, G9a block, VDR inhibitor, Sfp inh)
COc1ccc(C(=O)NC[C@@H]2C=C(C)[C@H](Cc3nnc(-c4ccncc4)o3)C[C@H]2C(C)C)cc1	none (no result: GRP78 ERSR act, G9a block, VDR inhibitor, Sfp inh)
COc1ccc(Br)cc1/C=N/O	none (no result: GRP78 ERSR act, G9a block, VDR inhibitor, Sfp inh)
COc1ccc(CNC(c2ccccc2)c2ccc(Cl)cc2)cc1 (stereo unspecified)	G9a block 5.6µM, Sfp inh inconclusive
COCCCN1C(=O)/C(=C/c2ccc(CNS(=O)(=O)c3ccccc3)o2)C(C(=O)OC)=C1C	G9a block 28.2µM, Sfp inh 14.1µM
CC(Sc1nc(-c2ccccc2)c(-c2ccccc2)o1)C(=O)NC1CC1 (stereo unspecified)	none (no result: GRP78 ERSR act, G9a block, VDR inhibitor, Sfp inh)
O=C(NC(=S)NCC1CCCO1)c1ccc(Cl)cc1 (stereo unspecified)	ALOX12 inh 40µM
Cc1cc(S(=O)(=O)NCCO)ccc1F	none (no result: GRP78 ERSR act, G9a block, VDR inhibitor, Sfp inh)
NC(=O)c1c(NC(=O)c2ccccc2)sc2c1CCN(Cc1ccccc1)C2	none
COc1ccc(C(=O)NC(=S)N2CCOCC2)cc1OC	G9a block 50.1µM, Sfp inh inconclusive
COC(=O)c1cc2oc(C)cc2n1Cc1ccc(C)cc1	G9a block 14µM, ALOX12 inh inconclusive (no result: Sfp inh)
COc1cc(-c2nc3ccc(N4CCN(C)CC4)cc3[nH]2)cc(OC)c1OC	G9a block 40µM
COc1ccccc1C1NC=C([N+](=O)[O-])C=C1[N+](=O)[O-] (stereo unspecified)	G9a block 3.5µM, ALOX12 inh inconclusive, Sfp inh inconclusive
O=C(c1c(F)cccc1F)N(Cc1cccc2[nH]ccc12)C1CC1	none (no result: GRP78 ERSR act, G9a block, VDR inhibitor, Sfp inh)
O=C1CC(N(O)c2ccccc2)C(=O)N1c1ccc(Cl)c(Cl)c1 (stereo unspecified)	G9a block 50µM, ALOX12 inh inconclusive
CCOc1ccc(C(=O)CC2(O)C(=O)Nc3ccccc32)cc1 (stereo unspecified)	none (no result: GRP78 ERSR act, G9a block, VDR inhibitor, Sfp inh)
COC(=O)C1CSc2[nH]c(=O)sc2C1c1ccc(OC)c(OC)c1 (stereo unspecified)	G9a block 71µM
CCN(CC)c1nc2ccccc2[nH]c1=O	G9a block 32µM
COc1ccc(OC)c(C2CC(=O)N3CN(c4cccc(Cl)c4)CSC3=C2C#N)c1 (stereo unspecified)	G9a block 7.9µM, ALOX12 inh inconclusive, VDR inhibitor 50µM, Sfp inh 10µM
COC(=O)C1(Cc2ccc(O)c(CC3OC3(C)C)c2)OC(=O)C(O)=C1c1ccc(O)cc1 (stereo unspecified)	G9a block inconclusive, Sfp inh 79µM
CC(NC(=O)c1cc(-c2ccco2)nc2ccccc12)c1ccccc1 (stereo unspecified)	ALOX12 inh 44.7µM (no result: GRP78 ERSR act, G9a block, VDR inhibitor, Sfp inh)
CCOc1ccc(CN2CCNC(=O)C2CC(=O)O)cc1 (stereo unspecified)	none
O=C(COC(=O)[C@@H]1CCCN1S(=O)(=O)c1ccc(Cl)cc1)NC1CC1	G9a block inconclusive
COc1cccc(C(=O)NCCS(=O)(=O)N(C)Cc2ccccc2)c1	G9a block 45µM (no result: Sfp inh)
COc1cccc(N2C(=O)NC(=NC3CCCCC3)C23CCN(Cc2ccsc2)CC3)c1	none (no result: GRP78 ERSR act, G9a block, VDR inhibitor, Sfp inh)
COC(=O)C1=C(C)NC(C)=C(C(=O)OC)C1c1ccc(-c2cccc([N+](=O)[O-])c2)o1	G9a block 79µM, ALOX12 inh inconclusive
O=c1cc(O)n(-c2ccccc2F)c(=S)[nH]1	G9a block 50µM, ALOX12 inh inconclusive, Sfp inh 50µM
CCOC(=O)C1CCCN(C(=O)c2ccc(CS(=O)(=O)c3ccc(C)cc3)o2)C1 (stereo unspecified)	G9a block 50µM (no result: ALOX12 inh)
COc1ccc(C(=O)O)cc1CN1CCCCC1	none (no result: GRP78 ERSR act, G9a block, VDR inhibitor, Sfp inh)
Nc1ccc2nc(SCc3cccc(F)c3)sc2c1	G9a block 45µM
C#CCNC(=O)Nc1ccc(C)cc1	none (no result: GRP78 ERSR act, G9a block, VDR inhibitor, Sfp inh)
O=C1/C(=C/c2cccc(F)c2)SC(=S)N1NS(=O)(=O)c1ccccc1	ALOX12 inh inconclusive, VDR inhibitor inconclusive
O=C(O)c1ccc(NS(=O)(=O)c2ccc3c(c2)C(=O)c2ccccc2C3=O)cc1	G9a block 45µM
CC(Cc1cccc(C(F)(F)F)c1)NCCOC(=O)c1ccccc1 (stereo unspecified)	G9a block 13µM!, ALOX12 inh inconclusive
Cc1ccc(-n2c(C)cc(/C=N/NC(N)=S)c2C)cc1	G9a block inconclusive, ALOX12 inh 45µM
O=C(CN1CCC(Cc2ccccc2)CC1)Nc1ccc2c(c1)OCCO2	G9a block 4.5µM, ALOX12 inh inconclusive
COc1ccc2[nH]c3c(c2c1)CCNC31CCN(C(=O)c2cc(C)nn2C)CC1	none (no result: GRP78 ERSR act, G9a block, VDR inhibitor, Sfp inh)
O=C(NC1CC1)C1CC(=O)N(c2cccc(Cl)c2)C1 (stereo unspecified)	G9a block 25µM
COc1ccc(N2CCN(S(=O)(=O)CCNC(=O)Cc3ccc(-c4ccccc4)cc3)CC2)cc1	ALOX12 inh inconclusive (no result: Sfp inh)
Cc1ccc2c(c1)c1c3n2CCN(C(=O)C2CC2)C3CCC1 (stereo unspecified)	G9a block 40µM, ALOX12 inh inconclusive, Sfp inh inconclusive
Cc1nc(SCC(=O)Nc2cc(C(N)=O)cc(C(N)=O)c2)c2c(C)c(C)sc2n1	G9a block 45µM
COc1cccc(CN2CCN(C(=O)c3cccs3)CC2)c1OC	none
Cc1nc2nc(SCC(=O)c3ccc(F)cc3)[nH]c2cc1Br	none (no result: GRP78 ERSR act, G9a block, VDR inhibitor, Sfp inh)
Clc1ccc(OCCN2CCCCC2)cc1Cl	G9a block inconclusive, ALOX12 inh inconclusive
